Measurements: PubChem BioAssay (Tox21)
Results filed as inconclusive are left out. Entries that show only a call come without a potency. Some compounds were tested as several samples or in several runs, with calls that do not always agree. Calls of active or inactive are those of the source. Calls come from the whole dose curve; as a rule, active = well fitted activation curve with a large enough effect in the repeat runs; inconclusive = weak or mixed curves; inactive = no such curve, though single readings can be large or run the other way.

target: Nuclear receptor subfamily 1 group I member 3 (Homo sapiens) (UniProt Q14994); experiment: qHTS assay to identify small molecule agonists of the constitutive androstane receptor (CAR) signaling pathway (AID 1224839); settings: HepG2 hCAR CYP2B6-luciferase, agonist mode, 24 h; series mostly up to 92.4 µM; activation: at the top concentration; note: nearly all actives have a fitted effect of over 15% in size;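 for activation: HepG2 cells stably carrying human CAR and a CYP2B6 luciferase reporter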
Sequence (Q14994 whole entry, looked up): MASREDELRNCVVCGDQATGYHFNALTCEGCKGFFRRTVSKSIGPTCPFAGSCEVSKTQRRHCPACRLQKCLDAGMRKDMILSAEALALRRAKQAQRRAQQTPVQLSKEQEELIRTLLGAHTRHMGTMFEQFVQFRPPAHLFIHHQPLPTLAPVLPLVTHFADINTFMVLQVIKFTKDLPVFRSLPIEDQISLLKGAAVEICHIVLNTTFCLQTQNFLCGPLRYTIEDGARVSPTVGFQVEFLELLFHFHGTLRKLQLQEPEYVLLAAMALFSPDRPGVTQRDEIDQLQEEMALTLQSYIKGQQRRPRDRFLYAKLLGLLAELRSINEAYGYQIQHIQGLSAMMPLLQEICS
Text: National Center for Advancing Translational Sciences [NCATS] NIH Chemical Genomics Center [NCGC] U.S. Environmental Protection Agency [EPA] National Institutes of Environmental Health Sciences [NIEHS] National Toxicology Program [NTP] Assay overview: The constitutive androstane receptor (CAR) is a nuclear receptor which regulates multiple drug metabolizing enzymes (DMEs) and transporters. Activating CAR will generally increase the transcription and subsequent translation of CYP2B6 and CYP3A4. These two DMEs represent about 50% of the drug metabolizing potential in the body. […] Recently, there have also been studies performed indicating CARs role in energy metabolism and cancer therapy. Therefore, inducing CARs activity could have a potential effect on diabetes and cancer. Identifying environmental toxins and compounds which modulate CAR, through the use of the Tox21 10K compound collection, will be an important step in determining the toxicity and potential therapeutic effects these factors will have on the human body.
Assay Protocol Summary: A double-stable (hCAR and CYP2B6-2.2kb) transfected cell line, derived from human hepatoma (HepG2) cells, was utilized for the duration of the quantitative high-throughput screens. The HepG2-CYP2B6-hCAR cells suspended in DMEM culture medium supplemented with 10% FBS, 5 ug/mL blasticidin, 0.5 mg/mL geneticin, 100 U/mL penicillin and 100 ug/mL streptomycin were dispensed at 2500 cells/4 uL/well in 1536-well white solid bottom plates using a Multidrop Combi. After the assay plates were incubated at 37 C/5% CO2 for 4 hrs, 23 nL of compounds at 15 concentrations (from 5-48 columns) or positive control (from 1 to 4 columns) were transferred to the assay plates using a Pintool station. One uL of PK11195, was added using a Flying Reagent Dispenser to generate a final concentration of 0.75 uM PK11195 inside each well. After a 24 hr incubation period at 37 C/5% CO2, four uL of ONE-Glo reagent was added into the assay plates using a Flying Reagent Dispenser. After a 30 min incubation period at room temperature, the luminescence intensity in the assay plates was measured using a ViewLux plate reader.
Potency is the fitted concentration of half-maximal effect.

**Q.** `NC1CCCCC1N` (stereo not given) was tested. Which Potency did it give?
**A.** The Potency was “inactive”.

**Q.** `O=Cc1ccc(CO)o1` was tested. Which Potency did it give?
**A.** Its Potency is “inactive”.

**Q.** With `CN=C(NC#N)NCCSCc1nc[nH]c1C` as the molecule, how does the Potency read?
**A.** Its Potency is “inactive”.

**Q.** With `CC/C=C(\C(=O)N[C@@H]1C(=O)N2C(C(=O)OCOC(=O)C(C)(C)C)=C(COC(N)=O)CS[C@H]12)c1csc(N)n1` as the molecule, how does the Potency read?
**A.** Its Potency is “inactive”.

**Q.** For `CCCCCCCCC(=O)O`, which Potency is on record?
**A.** Its Potency is “inactive”.

**Q.** `O=c1c(O)c(-c2ccc(O)c(O)c2)oc2cc(O)cc(O)c12` was tested. Which Potency did it give?
**A.** Its Potency is 54.5 µM (active) and inactive.

**Q.** How did the Potency turn out when `O=C1O[C@H]([C@H](O)CO)C(O)=C1O` was run?
**A.** Its Potency is “inactive”.

**Q.** With `O=C(O)Cc1c[nH]c2ccccc12` as the molecule, how does the Potency read?
**A.** Its Potency is “inactive”.

**Q.** Which “activation” value does the source give for `CCOC(=O)c1ccc(O)cc1` here?
**A.** The value was 7.65% [at 42.5 µM] (inactive).

**Q.** How did the Potency turn out when `O=[N+]([O-])c1ccccc1C(F)(F)F` was run?
**A.** Its Potency is “inactive”.

**Q.** How did the Potency turn out when `COCN(COC)c1nc(N(COC)COC)nc(N(COC)COC)n1` was run?
**A.** Its Potency is “inactive”.

**Q.** With `CC(C=O)Cc1ccc(C(C)(C)C)cc1` (stereo not given) as the molecule, how does the Potency read?
**A.** The Potency was “inactive”.

**Q.** With `CC(=O)OCc1ccc2c(c1)OCO2` as the molecule, how does the Potency read?
**A.** The Potency was “inactive”.

**Q.** For `CCCCCCCC(=O)O`, which Potency is on record?
**A.** The Potency was “inactive”.

**Q.** `CC(O)CNCC(C)O` (stereo not given) was tested. Which Potency did it give?
**A.** Its Potency is “inactive”.

**Q.** With `Cc1ccccc1C=O` as the molecule, how does the Potency read?
**A.** The Potency was “inactive”.

**Q.** How did the Potency turn out when `CC(=O)OC(C)(C)C1CC=C(C)CC1` (stereo not given) was run?
**A.** The Potency was “inactive”.

**Q.** How did the Potency turn out when `CS(=O)(=O)c1ccc(Cl)cc1` was run?
**A.** Its Potency is “inactive”.

**Q.** For `CCc1cccc(CC)c1N`, which “activation” value is on record?
**A.** Its value is 0.962% (inactive).

**Q.** How did the Potency turn out when `COc1c(Cl)ccc(Cl)c1C(=O)O` was run?
**A.** Its Potency is “inactive”.

**Q.** `CC(COCC(C)OC(=O)c1ccccc1)OC(=O)c1ccccc1` (stereo not given) was tested. Which Potency did it give?
**A.** Its Potency is “inactive”.

**Q.** For `C=CC(C)(C)C`, which Potency is on record?
**A.** Its Potency is “inactive”.

**Q.** Which Potency does the source give for `O=C1OC(=O)c2c(Cl)c(Cl)c(Cl)c(Cl)c21` here?
**A.** The Potency was “inactive”.

**Q.** `COc1ccc([C@@H]2CC(=O)c3c(O)cc(O[C@@H]4O[C@H](CO[C@@H]5O[C@@H](C)[C@H](O)[C@@H](O)[C@H]5O)[C@@H](O)[C@H](O)[C@H]4O)cc3O2)cc1OC` was tested. Which Potency did it give?
**A.** The Potency was “inactive”.

**Q.** For `CCCCC(=O)O`, which Potency is on record?
**A.** The Potency was “inactive”.

**Q.** For `CC/C(C)=N/O`, which Potency is on record?
**A.** The Potency was “inactive”.

**Q.** Which Potency does the source give for `NC(N)=S` here?
**A.** The Potency was “inactive”.

**Q.** With `COc1ccc(N)c(OC)c1` as the molecule, how does the “activation” value read?
**A.** The value was -0.0045% [at 42.5 µM] (inactive).

**Q.** Which Potency does the source give for `CCCOC(=O)NCCCN(C)C` here?
**A.** Its Potency is “inactive”.

**Q.** For `CCc1cccc(O)c1`, which Potency is on record?
**A.** Its Potency is “inactive”.

**Q.** `CC(=O)c1nccs1` was tested. Which Potency did it give?
**A.** The Potency was “inactive”.

**Q.** Which Potency does the source give for `O=C1CCCCCCCCCCC1` here?
**A.** The Potency was “inactive”.

**Q.** For `Brc1ccc(Oc2ccc(Br)cc2)cc1`, which Potency is on record?
**A.** Its Potency is “inactive”.

**Q.** Which Potency does the source give for `NC(=O)c1ncn([C@@H]2O[C@H](CO)[C@@H](O)[C@H]2O)n1` here?
**A.** The Potency was “inactive”.

**Q.** Which Potency does the source give for `CC(=O)OC/C=C(\C)CCC=C(C)C` here?
**A.** Its Potency is “inactive”.

**Q.** How did the Potency turn out when `NC(=O)NC(N)=O` was run?
**A.** The Potency was “inactive”.

**Q.** For `COc1ccccc1[N+](=O)[O-]`, which Potency is on record?
**A.** The Potency was “inactive”.

**Q.** Which Potency does the source give for `OCc1ccc(Cl)cc1Cl` here?
**A.** Its Potency is “inactive”.

**Q.** Which Potency does the source give for `CCCCCCCCO` here?
**A.** Its Potency is “inactive”.

**Q.** `CCCCCCC(=O)O` was tested. Which Potency did it give?
**A.** The Potency was “inactive”.
